From paper PMC11995724, “Antibiotic target discovery by integrated phenotypic and activity-based profiling of electrophilic fragments” (Cell chemical biology, 2025)
Among all 3,200 compounds or so, about 110 (3.4%) showed an effect of 50% or more. This excerpt belongs to a sample that is enriched for strong results.

tested on: T1, V. cholerae SAD30; set-up: species or system S. aureus MSSA476 (TSB) or V. cholerae SAD30 (LB); 384-well bacterial growth screen at 25 uM, OD600 relative to DMSO control; details: relative growth, OD600, LB; 25 µM; inhibitor
T1 construct: SAD30

Structure (SMILES)	% of control remaining [%]
Cc1ccc(CC(=O)CCl)cc1 [10-O13, 1-chloro-3-(4-methylphenyl)propan-2-one]	100.058
CC1Cc2cc(C(=O)CCl)ccc2N1S(C)(=O)=O (centres unmarked) [10-A04, 2-chloro-1-(1-methanesulfonyl-2-methyl-2,3-dihydro-1H-indol-5-yl)ethan-1-one]	89.6162
O=C(CCl)c1cc(Cl)ccc1Cl [10-E16, 2-chloro-1-(2,5-dichlorophenyl)ethan-1-one]	49.5617
C=CC(=O)N(CC)CC(=O)N1CC(C)(C)C1c1nccn1C (centres unmarked) [2-J16, N-{2-[3,3-dimethyl-2-(1-methyl-1H-imidazol-2-yl)azetidin-1-yl]-2-oxoethyl}-N-ethylprop-2-enamide]	90.3503
COc1ccc(N2C(=O)C=CC2=O)c(OC)c1 [10-J15, 1-(2,4-dimethoxyphenyl)-2,5-dihydro-1H-pyrrole-2,5-dione]	26.9628
COC(=O)c1ccc2[nH]cc(C(=O)CCl)c2c1 [10-D05, methyl 3-(2-chloroacetyl)-1H-indole-5-carboxylate]	99.1233
CC(Cl)C(=O)NCc1ccon1 (stereo not drawn) [7-I13, 2-chloro-N-[(1,2-oxazol-3-yl)methyl]propanamide]	79.9604
COc1ccc(C2=NN(C(=O)CCl)C(c3ccc(F)cc3)C2)cc1 (stereo not drawn) [4-M20, 2-chloro-1-[5-(4-fluorophenyl)-3-(4-methoxyphenyl)-4,5-dihydro-1H-pyrazol-1-yl]ethan-1-one]	100.927
Cc1cc(=O)[nH]c(-c2cccc(NC(=O)C(C#N)=Cc3ccco3)c2)n1 [8-B10, 2-cyano-3-(furan-2-yl)-N-[3-(4-methyl-6-oxo-1,6-dihydropyrimidin-2-yl)phenyl]prop-2-enamide]	79.4697
COc1ccc(C(=O)CCl)cc1Cl [10-D10, 2-chloro-1-(3-chloro-4-methoxyphenyl)ethan-1-one]	0.9351
O=C1C=CC(=O)N1CCc1ccccc1 [10-E20, 1-(2-phenylethyl)-2,5-dihydro-1H-pyrrole-2,5-dione]	27.5862
O=C(CCl)Nc1ccccc1F [4-M16, 2-chloro-N-(2-fluorophenyl)acetamide]	98.3394
O=C1C=CC(=O)N1c1cc(C(F)(F)F)ccc1Cl [10-G09, 1-[2-chloro-5-(trifluoromethyl)phenyl]-2,5-dihydro-1H-pyrrole-2,5-dione]	26.3394
C=CC(=O)NCC(c1c(F)cccc1F)N1CC(C)OC(C)C1 (centres unmarked) [1-I13, N-[2-(2,6-difluorophenyl)-2-(2,6-dimethylmorpholin-4-yl)ethyl]prop-2-enamide]	82.5112
COCCNC(=O)C(C#N)=Cc1sccc1C [9-M17, 2-cyano-N-(2-methoxyethyl)-3-(3-methylthiophen-2-yl)prop-2-enamide]	85.9959
CC(Cl)C(=O)Nc1ccc2c(c1)CCC2 (stereo not drawn) [5-C19, 2-chloro-N-(2,3-dihydro-1H-inden-5-yl)propanamide]	86.9181
Cc1ccc(C=C(C#N)C(=O)Nc2ccccc2C)cc1 [8-G16, 2-cyano-N-(2-methylphenyl)-3-(4-methylphenyl)prop-2-enamide]	72.8076
C[C@@H](NC(=O)CCl)c1ccccc1 [6-O20, 2-chloro-N-[(1R)-1-phenylethyl]acetamide]	94.0373
Cl.O=C(CCl)Nc1ccccn1 [5-B14, 2-chloro-N-(pyridin-2-yl)acetamide hydrochloride]	98.0141
C=CC(=O)NC1CS(=O)(=O)C1 [3-P18, N-(1,1-dioxo-1lambda6-thietan-3-yl)prop-2-enamide]	112.909
Cn1cc(C(=O)CCl)cc1C(N)=O [10-J06, 4-(2-chloroacetyl)-1-methyl-1H-pyrrole-2-carboxamide]	97.5648
C=CC(=O)N1CCC(C(=O)Nc2ccc3c(c2)CCN3C(N)=O)CC1 [3-E16, 5-[1-(prop-2-enoyl)piperidine-4-amido]-2,3-dihydro-1H-indole-1-carboxamide]	90.5017
COc1ccc(OC)c(C(C)NC(=O)CCl)c1 (centres unmarked) [4-M19, 2-chloro-N-[1-(2,5-dimethoxyphenyl)ethyl]acetamide]	102.48
O=C(O)c1csc(C(=O)CCl)c1 [10-E22, 5-(2-chloroacetyl)thiophene-3-carboxylic acid]	102.864
CS(=O)(=O)c1ccc(CNC(=O)CCl)cc1 [6-O12, 2-chloro-N-[(4-methanesulfonylphenyl)methyl]acetamide]	95.2507

Structure (SMILES)	% of control remaining [%]
C=CC(=O)N1CCC(C(=O)NCCc2c(C)n[nH]c2C)CC1 [2-D04, N-[2-(3,5-dimethyl-1H-pyrazol-4-yl)ethyl]-1-(prop-2-enoyl)piperidine-4-carboxamide]	106.099
CN(C)C(=O)c1csc(C(=O)CCl)c1 [10-I07, 5-(2-chloroacetyl)-N,N-dimethylthiophene-3-carboxamide]	105.981
O=C1C=CC(=O)N1c1ccc(OC(F)(F)F)cc1 [10-J19, 1-[4-(trifluoromethoxy)phenyl]-2,5-dihydro-1H-pyrrole-2,5-dione]	30.0799
O=C(CCl)N(Cc1ccccc1)Cc1ccc(F)cc1 [5-I06, N-benzyl-2-chloro-N-[(4-fluorophenyl)methyl]acetamide]	81.2021
Cc1ccc(C(=O)c2c(NC(=O)CCl)sc3c2CCCC3)cc1 [6-A12, 2-chloro-N-[3-(4-methylbenzoyl)-4,5,6,7-tetrahydro-1-benzothiophen-2-yl]acetamide]	94.644
O=C(CCl)N1CC(S(=O)(=O)Nc2ccccc2)C1 [5-G10, 1-(2-chloroacetyl)-N-phenylazetidine-3-sulfonamide]	71.283
O=C(CCl)Nc1nccc(Cl)n1 [6-C19, 2-chloro-N-(4-chloropyrimidin-2-yl)acetamide]	88.7288
C=CC(=O)Nc1ccnn1Cc1cccc(Cl)c1 [1-N14, N-{1-[(3-chlorophenyl)methyl]-1H-pyrazol-5-yl}prop-2-enamide]	86.3592
COc1ccc(C(=O)C(C)Cl)c(OC)c1 (centres unmarked) [10-J17, 2-chloro-1-(2,4-dimethoxyphenyl)propan-1-one]	98.0323
CN(c1ccccc1)S(=O)(=O)c1cccc(NC(=O)CCl)c1 [4-H04, 2-chloro-N-{3-[methyl(phenyl)sulfamoyl]phenyl}acetamide]	111.106
O=C1C=CC(=O)N1c1cccc(O)c1 [10-O07, 1-(3-hydroxyphenyl)-2,5-dihydro-1H-pyrrole-2,5-dione]	26.4952
CSc1ccccc1NC(=O)C(C)Cl (centres unmarked) [4-M12, 2-chloro-N-[2-(methylsulfanyl)phenyl]propanamide]	94.8889
COc1ccccc1NC(=O)C(C)Cl (centres unmarked) [5-L20, 2-chloro-N-(2-methoxyphenyl)propanamide]	97.5097
Cc1ccc(NC(=O)CCl)c([N+](=O)[O-])c1 [4-A07, 2-chloro-N-(4-methyl-2-nitrophenyl)acetamide]	105.068
C=CC(=O)N1CCCC(c2nn(C)cc2C(N)=O)C1 (stereo not drawn) [1-D07, 1-methyl-3-[1-(prop-2-enoyl)piperidin-3-yl]-1H-pyrazole-4-carboxamide]	92.9746
CCc1cccc2c(C(=O)CCl)c[nH]c12 [10-C12, 2-chloro-1-(7-ethyl-1H-indol-3-yl)ethan-1-one]	24.3133
N#CC(=Cc1ccc(Cl)cc1Cl)C(=O)Nc1nccs1 [9-H19, 2-cyano-3-(2,4-dichlorophenyl)-N-(1,3-thiazol-2-yl)prop-2-enamide]	79.4697
C[C@H]1CN(C(=O)CCl)CCN1C(=O)c1cscn1 [5-L05, 2-chloro-1-[(3S)-3-methyl-4-(1,3-thiazole-4-carbonyl)piperazin-1-yl]ethan-1-one]	86.0775
O=C(CCl)c1ccc(F)cc1F [10-I18, 2-chloro-1-(2,4-difluorophenyl)ethan-1-one]	22.7547
N#Cc1ccccc1NC(=O)CCl [5-P04, 2-chloro-N-(2-cyanophenyl)acetamide]	116.339
Cc1cc(C(=O)CCl)co1 [10-A13, 2-chloro-1-(5-methylfuran-3-yl)ethan-1-one]	114.397
C=CC(=O)N1CCC(C(=O)Nc2ccccc2NS(C)(=O)=O)CC1 [3-C06, N-(2-methanesulfonamidophenyl)-1-(prop-2-enoyl)piperidine-4-carboxamide]	107.793
COc1ccc(NC(=O)C(C)Cl)c([N+](=O)[O-])c1 (centres unmarked) [6-B08, 2-chloro-N-(4-methoxy-2-nitrophenyl)propanamide]	90.3972
CC(Cl)C(=O)NC(=O)Nc1ccccc1 (centres unmarked) [5-I21, 3-(2-chloropropanoyl)-1-phenylurea]	104.066
N#CC(=Cc1ccc(C#N)cc1)C(=O)Nc1cccc(Cl)c1Cl [8-J05, 2-cyano-3-(4-cyanophenyl)-N-(2,3-dichlorophenyl)prop-2-enamide]	72.9436
